Results reported in PubChem BioAssay.
Where “and” joins values, the source holds several entries; their conditions need not be identical. Equal values may be shown once. Results filed as inconclusive are left out. Calls of active or inactive are those of the source. Unless noted, no cut-off is given here; in the data, nearly all actives have AC50 up to about 26 µM.

Legend:
[1] = viability loss in pontine glioma line – cell-based, SU-DIPG-XXV, MIPE5.0, CellTiter-Glo, qHTS, dose response (AID 1347065); settings: CellTiter-Glo ATP luminescence;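 note: cells exposed to compound for 48 hours before ATP readout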
[2] = SU-DIPG-VI glioma cell viability, MIPE4.0 library, CellTiter-Glo luminescence, qHTS (AID 1347066; cut-off not given, nearly all actives have AC50 up to about 30 µM;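 note: cells exposed to compound for 48 hours before readout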); settings: CellTiter-Glo ATP luminescence
[3] = SU-DIPG-XXV glioma cell viability, MIPE5.0 library, qHTS (AID 1347068; cut-off not given, nearly all actives have IC50 up to about 30 µM)
[4] = molecular target: NAD(+) hydrolase SARM1 (Homo sapiens) (UniProt Q6SZW1); experiment: SARM1 TIR NADase inhibitors, cell lysate, NAD-Glo luminescence (AID 1508614;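 active = compound whose remaining NAD level is above about 45 nM, limit read from the data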;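 note: higher remaining NAD means stronger inhibition of SARM1 NADase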); settings: SAM-TIR HEK293T lysate NADase, at 1 µM, stronger effect = higher value
[5] = molecular target: Mitogen-activated protein kinase 7 (Homo sapiens) (UniProt Q13164); experiment: ERK5 transactivation activators in reporter cells, primary screen, cell-based, HTS (AID 1508626;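 active = luciferase signal above three times the same-plate solvent-only control wells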;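 note: luciferase driven by Gal4-ERK5 fusion binding five Gal4 sites before minimal TATA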); settings: HeLa Gal4-ERK5 transactivation, 18 h, at 5 µM, stronger effect = higher value
[6] = viability rescue of complex I mutant cybrids, primary screen, cell-based, galactose medium, ATP luminescence (AID 1645843;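 active = z-score of at least 1.8 in each of two replicates, scored against plate mean and spread of sample wells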;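 note: positive z means more ATP and so rescue of galactose-driven cybrid death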); settings: complex I mutant cybrid cells, 72 h, stronger effect = higher value
[7] = LFS_MB_P medulloblastoma growth inhibition, cell-based, chromothripsis tumors, cisplatin or BGB combos (AID 1671449; in the data active = inhibition above about 80%;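 note: cells exposed for 96 hours; 0% = vehicle DMSO and 100% = killing by high DMSO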); settings: LFS_MB_P medulloblastoma cells
[8] = HDN33 neuroblastoma growth inhibition, cell-based, chromothripsis tumors, cisplatin or BGB combos (AID 1671450; in the data active = inhibition above about 80%;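 note: cells exposed to compound for four days; 0% = vehicle DMSO and 100% = cell killing by high DMSO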); settings: HDN33 neuroblastoma cells, stronger effect = higher value
[9] = ICB984 medulloblastoma cell growth inhibition, synergistic combos for chromothripsis tumors, cisplatin or BGB combos (AID 1671451; call rule not given here;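 note: cells exposed for 96 hours before readout; 0% = vehicle DMSO and 100% = killing by high DMSO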); settings: ICB984 medulloblastoma cells, drug combinations, stronger effect = higher value
[10] = LFS_MB_1R medulloblastoma cell growth inhibition, synergistic combos for chromothripsis tumors, cisplatin or BGB combos (AID 1671452; in the data active = inhibition above about 80%;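 note: cells exposed for 96 hours before readout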); settings: LFS_MB_1R medulloblastoma cells, stronger effect = higher value
[11] = HTB85 osteosarcoma cell growth inhibition, synergistic combos for chromothripsis tumors, BGB or cisplatin IC20 combos (AID 1671453; in the data active = inhibition above about 80%;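 note: cells exposed for 96 hours before readout; 0% = vehicle DMSO and 100% = high DMSO killing control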); settings: HTB85 osteosarcoma cells, drug combinations, stronger effect = higher value
[12] = CRL2098 osteosarcoma cell growth inhibition, synergistic combos for chromothripsis tumors, BGB or cisplatin IC20 combos (AID 1671454; in the data active = inhibition above about 80%;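 note: cells exposed for 96 h before readout; 0% = vehicle DMSO and 100% = killing by high DMSO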); settings: CRL2098 osteosarcoma cells, drug combinations, stronger effect = higher value
[13] = HD-MB03 medulloblastoma cell growth inhibition, synergistic combos for chromothripsis tumors, BGB or cisplatin IC20 combos (AID 1671455; in the data active = inhibition above about 83%;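 note: 0% = vehicle DMSO and 100% = high DMSO as cytotoxic control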); settings: HD-MB03 medulloblastoma cells, stronger effect = higher value
[14] = sensitizers of A549 cells to miR-34 induction, primary screen, imaging, A549 dox-inducible miR-34, nuclei and caspase counts (AID 1347080;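 active = compounds whose cell count with miR-34 switched on is under 0.7 times the count with it off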); settings: A549 miR-34 inducible, Hoechst nuclei count, 48 h
[15] = survival rescue of mitochondrial mutant cells in low glucose, primary screen, MELAS cybrids, Rieske KO mouse fibroblasts, CellTiter-Glo (AID 1508586;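 active = mean z-score across replicates of 1.96 or higher in either the MELAS or the Rieske mutant cell line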;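 note: z relative to plate mean and SD of compound and empty wells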)
[16] = JHH-DIPG-1 glioma cell viability, MIPE5.0 library, CellTiter-Glo luminescence, qHTS (AID 1347067); settings: JHH-DIPG-1 glioma viability, CellTiter-Glo ATP luminescence;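 note: cells exposed to compound for 48 hours before readout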
[17] = phospholipid biosynthesis inhibitors in animal cells, primary screen, cell-based, LOPAC library, screen 4 (AID 1347384; call rule not given here); settings: phospholipid biosynthesis inhibition screen, at 10 µM
[18] = measured here: combination with BGB IC40, at 0.05 µM
[19] = stronger effect = lower value, cell number ratio, induced over uninduced
[20] = measured here: relative caspase fold change +Dox/-Dox
[21] = measured here: total cells with miR-34 induction, stronger effect = lower value
[22] = measured here: total cells without miR-34 induction
[23] = MELAS cybrid survival, CellTiter-Glo 48 h, stronger effect = higher value
[24] = Rieske KO mouse fibroblast survival, CellTiter-Glo 72 h

Sequence of Mitogen-activated protein kinase 7 (Homo sapiens) (Q13164 whole entry, looked up, the tested form may be a part): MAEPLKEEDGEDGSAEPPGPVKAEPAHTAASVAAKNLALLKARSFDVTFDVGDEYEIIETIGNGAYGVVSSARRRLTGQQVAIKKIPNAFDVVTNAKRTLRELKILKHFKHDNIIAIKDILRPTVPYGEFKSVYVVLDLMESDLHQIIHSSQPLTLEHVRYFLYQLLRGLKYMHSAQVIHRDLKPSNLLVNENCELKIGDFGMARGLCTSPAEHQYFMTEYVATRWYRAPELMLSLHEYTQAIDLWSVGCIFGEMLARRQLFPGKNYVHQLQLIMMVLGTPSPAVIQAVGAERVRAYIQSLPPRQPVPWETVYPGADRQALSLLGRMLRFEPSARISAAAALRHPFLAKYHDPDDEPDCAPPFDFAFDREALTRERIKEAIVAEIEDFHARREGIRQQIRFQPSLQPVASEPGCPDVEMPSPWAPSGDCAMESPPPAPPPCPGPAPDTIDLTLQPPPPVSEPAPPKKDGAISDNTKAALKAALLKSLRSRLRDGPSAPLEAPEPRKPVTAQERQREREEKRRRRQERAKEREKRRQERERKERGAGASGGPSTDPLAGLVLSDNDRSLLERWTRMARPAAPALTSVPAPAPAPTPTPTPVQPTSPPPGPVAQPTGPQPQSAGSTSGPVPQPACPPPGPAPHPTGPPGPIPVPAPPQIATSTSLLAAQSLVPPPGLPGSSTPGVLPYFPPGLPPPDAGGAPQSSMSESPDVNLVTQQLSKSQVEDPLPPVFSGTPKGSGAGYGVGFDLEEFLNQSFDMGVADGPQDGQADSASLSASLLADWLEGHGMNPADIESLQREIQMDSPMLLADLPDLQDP
Sequence of NAD(+) hydrolase SARM1 (Homo sapiens) (Q6SZW1 whole entry, looked up, the tested form may be a part): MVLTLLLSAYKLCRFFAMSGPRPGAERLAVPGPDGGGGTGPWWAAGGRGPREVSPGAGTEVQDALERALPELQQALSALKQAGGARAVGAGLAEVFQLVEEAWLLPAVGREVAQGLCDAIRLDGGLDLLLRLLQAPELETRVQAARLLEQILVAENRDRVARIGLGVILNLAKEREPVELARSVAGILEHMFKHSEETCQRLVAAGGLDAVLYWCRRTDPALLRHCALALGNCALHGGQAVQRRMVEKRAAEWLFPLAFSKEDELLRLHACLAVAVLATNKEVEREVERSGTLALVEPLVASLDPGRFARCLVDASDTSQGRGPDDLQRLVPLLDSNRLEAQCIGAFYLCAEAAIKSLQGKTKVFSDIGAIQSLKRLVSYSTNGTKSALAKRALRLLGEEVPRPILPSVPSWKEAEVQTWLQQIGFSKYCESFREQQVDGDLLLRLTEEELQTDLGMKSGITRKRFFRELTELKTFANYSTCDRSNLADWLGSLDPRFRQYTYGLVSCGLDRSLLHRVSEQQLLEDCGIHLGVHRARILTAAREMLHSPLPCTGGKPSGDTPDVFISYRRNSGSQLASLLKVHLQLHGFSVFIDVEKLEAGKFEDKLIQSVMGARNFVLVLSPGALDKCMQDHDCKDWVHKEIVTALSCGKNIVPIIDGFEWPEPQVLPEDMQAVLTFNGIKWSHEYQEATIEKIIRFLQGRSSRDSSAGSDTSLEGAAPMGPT

Compound: CC(N)C12CC3CC(CC(C3)C1)C2 (stereo unspecified)
- outcome [1]: inactive
- outcome [2]: inactive
- outcome [3]: inactive
- remaining NAD [4]: 10 nM (inactive)
- luciferase signal [5]: 48 AU (inactive)
- z-score [6]: 1.03 (inactive) and -0.17 (inactive) and -0.24 (inactive)
- inhibition ([7]; at 0.5 µM, stronger effect = higher value): 6% (inactive)
- inhibition ([7]; measured here: combination with BGB IC20, at 0.005 µM): -16.1%
- inhibition ([7]; measured here: combination with BGB IC40, at 0.005 µM): -38.1%
- inhibition [7, 18]: -30.6%
- inhibition ([7]; measured here: combination with cisplatin, at 0.5 µM, stronger effect = higher value): 9.24%
- inhibition ([7]; measured here: combination with cisplatin, at 5 µM, stronger effect = higher value): -22.9%
- inhibition ([8]; BGB combo, at 5 µM): -28.3%
- inhibition ([8]; at 0.5 µM): -32.5% (inactive)
- inhibition ([8]; cisplatin combo, at 5 µM): -20.2%
- inhibition ([8]; measured here: with BGB IC20 combination, at 0.5 µM): -33.5%
- inhibition ([8]; measured here: with cisplatin IC20 combination, at 0.5 µM): -23.6%
- inhibition ([8]; single agent, at 5 µM): -36.9%
- inhibition ([9]; BGB IC20 combo, at 0.005 µM): -4.5%
- inhibition ([9]; BGB IC40 combo, at 0.005 µM): -19.4%
- inhibition ([9]; BGB IC40 combo, at 0.05 µM): -14.2%
- inhibition ([9]; at 0.5 µM): -43.5% (inactive)
- inhibition ([9]; cisplatin combo, at 0.05 µM): -17.4%
- inhibition ([9]; cisplatin combo, at 0.5 µM): -54.1%
- inhibition ([9]; cisplatin combo, at 5 µM): -42.4%
- inhibition ([9]; measured here: 5 uM single agent, at 5 µM): 12.3%
- inhibition ([10]; at 0.5 µM): -32.9% (inactive)
- inhibition [10, 18]: -22.2%
- inhibition ([10]; measured here: combination with cisplatin, at 0.5 µM): -47.8%
- inhibition ([10]; measured here: combination with cisplatin, at 5 µM): -25.5%
- inhibition ([11]; at 0.5 µM): -15.6% (inactive)
- inhibition ([11]; measured here: with BGB IC20, at 0.5 µM): -39.8%
- inhibition ([11]; measured here: with BGB IC20, at 5 µM): -20.6%
- inhibition ([11]; measured here: with cisplatin IC20, at 0.5 µM): -6.13%
- inhibition ([11]; measured here: with cisplatin IC20, at 5 µM): -66.2%
- inhibition ([11]; single agent, at 5 µM): -17.9%
- inhibition ([12]; at 0.5 µM): -53.4% (inactive)
- inhibition ([12]; measured here: combination with BGB at IC20, at 0.5 µM): -8.22%
- inhibition ([12]; measured here: combination with cisplatin at IC20, at 0.5 µM): -77.6%
- inhibition ([13]; at 0.5 µM): -18.7% (inactive)
- inhibition ([13]; measured here: combo with BGB at IC20, at 0.5 µM): -21.4%
- inhibition ([13]; measured here: combo with cisplatin at IC20, at 0.5 µM): -22.1%

Compound: Nc1ncnc2c1ncn2[C@@H]1O[C@H](CO)[C@@H](O)[C@H]1O
- outcome [1]: inactive
- outcome [2]: inactive
- outcome [3]: inactive
- fold change [14, 19]: 0.803 (inactive)
- fold change [14, 20]: 0.527
- cell count [14, 21]: 10400
- cell count [14, 22]: 12900
- remaining NAD [4]: 10 nM (inactive)
- luciferase signal [5]: 112 AU (inactive)

Compound: COC(=O)Nc1nc2ccc(Sc3ccccc3)cc2[nH]1
- AC50 [1]: 742 nM (active)
- outcome [2]: inactive
- outcome [3]: inactive
- z-score [15, 23]: 1.35 (inactive) and -2.36 (inactive) and -2.06 (inactive)
- z-score [15, 24]: -0.0455 and -0.127 and 1.14
- remaining NAD [4]: 10 nM (inactive)
- luciferase signal [5]: 36 AU (inactive)
- z-score [6]: -1.72 (inactive)

Compound: Cc1cn[nH]c1
- outcome [1]: inactive
- outcome [16]: inactive
- outcome [3]: inactive
- fold change [14, 19]: 0.994 (inactive) and 0.902 (inactive)
- fold change [14, 20]: 0.844 and 2.49
- cell count [14, 21]: 10200 and 12000
- cell count [14, 22]: 10200 and 13300
- outcome [17]: inactive
- z-score [15, 23]: 0.667 (inactive)
- z-score [15, 24]: 0.0381
- remaining NAD [4]: 10 nM (inactive)
- luciferase signal [5]: 44 AU (inactive)
- z-score [6]: 0.65 (inactive)

Compound: CC(C)[C@H](N)C(=O)OCCOCn1cnc2c(=O)[nH]c(N)nc21
- outcome [1]: inactive
- outcome [16]: inactive
- outcome [3]: inactive
- fold change [14, 19]: 0.847 (inactive)
- fold change [14, 20]: 1.65
- cell count [14, 21]: 9730
- cell count [14, 22]: 11500
- z-score [15, 23]: 0.38 (inactive) and 0.156 (inactive)
- z-score [15, 24]: 0.16 and -0.416
- remaining NAD [4]: 10 nM (inactive)
- luciferase signal [5]: 32 AU (inactive)
- z-score [6]: 0.625 (inactive)

Compound: CCOC(=O)[C@H](CCc1ccccc1)N[C@@H](C)C(=O)N1CCC[C@H]1C(=O)O
- outcome [1]: inactive
- outcome [2]: inactive
- outcome [16]: inactive
- fold change [14, 19]: 0.896 (inactive) and 0.877 (inactive) and 0.886 (inactive)
- fold change [14, 20]: 0.827 and 3.26 and 1.44
- cell count [14, 21]: 8260 and 11300 and 10300
- cell count [14, 22]: 9220 and 12900 and 11600
- z-score [15, 23]: -1.03 (inactive) and -0.334 (inactive)
- z-score [15, 24]: -0.133 and -0.361
- remaining NAD [4]: 10 nM (inactive)
- luciferase signal [5]: 64 AU (inactive)
- z-score [6]: 0.27 (inactive)
